# Measured values from PubChem BioAssay (NCI).
# This is part of a sample that, as a whole, favours compounds with a hit. Of some 79,000 tested, about 15% had one in any assay. Unmarked numbers belong to inactive results. The source made the active and inactive calls. Rule as the data show it: active = growth inhibition above about 70%; inactive = the rest.
# Key:
# [1] = NCI Yeast Anticancer Drug Screen. Data for the rad52 strain (AID 147);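 also: 0% = growth of vehicle-treated control cultures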; details: S. cerevisiae rad52 mutant growth inhibition, stronger effect = higher value
# Summary of the method: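 Inhibition of yeast growth, referenced to vehicle controls, was the measured output for a strain with defective DNA damage repair.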
# [2] = NCI Yeast Anticancer Drug Screen. Data for the wt1 strain (AID 149);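 also: 0% = growth of vehicle-treated wt1 cultures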; details: S. cerevisiae wt1 strain (SPY 50644) growth inhibition, stronger effect = higher value
# Summary of the method: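 Readout: yeast growth inhibition, normalised to vehicle controls, in the wt1 strain exposed to test compounds.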
# [3] = NCI Yeast Anticancer Drug Screen. Data for the rad50EPP+ strain (AID 151);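 also: 0% = growth of vehicle-treated control cultures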; details: S. cerevisiae rad50 mutant strain, stronger effect = higher value
# Summary of the method: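 Genetically defined yeast (rad50EPP+, DNA damage repair alteration) is grown with compound, and inhibition of growth is expressed relative to vehicle-treated controls.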
# [4] = NCI Yeast Anticancer Drug Screen. Data for the mgt1 strain (AID 153); details: S. cerevisiae mgt1 mutant growth inhibition, stronger effect = higher value
# Summary of the method: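 In the mgt1 strain, test compounds were added and growth inhibition was determined relative to vehicle-treated controls.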
# [5] = NCI Yeast Anticancer Drug Screen. Data for the rad50 strain (AID 155);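 also: 0% = growth of vehicle-only cultures of the same strain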; details: S. cerevisiae rad50 strain growth inhibition, stronger effect = higher value
# Summary of the method: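 Compounds were tested on a yeast strain with an engineered DNA damage repair alteration; the reported value is growth inhibition normalised to vehicle treatment.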
# [6] = NCI Yeast Anticancer Drug Screen. Data for the mec2-1 strain (AID 157); details: S. cerevisiae mec2-1 strain, stronger effect = higher value
# Summary of the method: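 Each compound was tested on mec2-1 yeast, a strain altered in DNA damage repair or cell cycle control. Growth inhibition is reported relative to vehicle.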
# [7] = NCI Yeast Anticancer Drug Screen. Data for the rad14 strain (AID 159);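 also: 0% = growth of vehicle-treated control cultures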; details: S. cerevisiae rad14 strain growth inhibition, stronger effect = higher value
# Summary of the method: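 Compound-treated yeast with a defined DNA-repair lesion; growth inhibition normalised to vehicle-treated cultures.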
# [8] = NCI Yeast Anticancer Drug Screen. Data for the sgs1 mgt1 strain (AID 161);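 also: 0% = growth of cultures given vehicle only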; details: S. cerevisiae sgs1 mgt1 strain, stronger effect = higher value
# Summary of the method: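 Test agents were incubated with a DNA-repair-mutant yeast strain. Growth was then read and compared against vehicle-treated controls.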
# [9] = NCI Yeast Anticancer Drug Screen. Data for the CLN2oe strain (AID 163);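 also: 0% = growth of vehicle-only control cultures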; details: S. cerevisiae CLN2oe strain, stronger effect = higher value
# Summary of the method: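 First, the altered yeast strain was treated with each compound; second, its growth was measured; finally, inhibition was derived by comparison with vehicle controls.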
# [10] = NCI Yeast Anticancer Drug Screen. Data for the cln2 rad14 strain (AID 165);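 also: 0% = growth equal to vehicle treated cultures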; details: S. cerevisiae cln2 rad14 strain, stronger effect = higher value
# Summary of the method: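 Test compounds were added to cln2 rad14 yeast cultures; inhibition of growth was then determined by comparison with vehicle treatment.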
# [11] = NCI Yeast Anticancer Drug Screen. Data for the bub3 strain (AID 167); details: S. cerevisiae bub3 mutant strain, stronger effect = higher value
# Summary of the method: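 Growth of a checkpoint-deficient yeast mutant is measured after compound exposure. Values represent inhibition relative to vehicle.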
# [12] = NCI Yeast Anticancer Drug Screen. Data for the wt2 strain (AID 169);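 also: 0% = growth of vehicle-treated yeast cultures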; details: S. cerevisiae wt2 strain growth inhibition, stronger effect = higher value
# Summary of the method: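 The panel's yeast strains carry defined changes in DNA repair or cell cycle genes. Each strain is grown with compound, and growth loss is scored relative to vehicle.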
# [13] = NCI Yeast Anticancer Drug Screen. Data for the mlh1 strain (AID 171);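 also: 0% = growth of vehicle-treated control cultures of the same strain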; details: S. cerevisiae mlh1 strain growth inhibition, stronger effect = higher value
# Summary of the method: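 Inhibition values reflect reduced yeast growth in the presence of compound, referenced to vehicle controls, using a strain chosen for its alteration in DNA repair or cell cycle control.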
# [14] = NCI Yeast Anticancer Drug Screen. Data for the sgs1 strain (AID 173);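 also: 0% = growth of vehicle-only control cultures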; details: S. cerevisiae sgs1 mutant, stronger effect = higher value
# Summary of the method: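 Vehicle-treated cultures served as reference for growth inhibition of a yeast strain altered in DNA damage repair or cell cycle control after compound exposure.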
# [15] = NCI Yeast Anticancer Drug Screen. Data for the mlh1 rad18 strain (AID 175); details: S. cerevisiae mlh1 rad18 strain growth inhibition, stronger effect = higher value
# Summary of the method: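 Inhibition values reflect reduced growth of mutant yeast versus vehicle-treated controls following compound exposure; the mutations affect DNA damage repair.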
# [16] = NCI Yeast Anticancer Drug Screen. Data for the rad18 strain (AID 177); details: S. cerevisiae rad18 mutant growth inhibition, stronger effect = higher value
# Summary of the method: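 Steps: expose repair-mutant yeast to compound; measure growth; express as inhibition relative to vehicle control.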
# [17] = at 5.0 µM (retest, dose inferred, filed as 0.5)
# [18] = at 50.0 µM (retest, dose inferred, filed as 5.0)
structure (smiles),measurement,setting,value
CCOc1ccc(N)c(S)c1,growth inhibition,[1]; at 1.2 µM,1%
same,growth inhibition,[1]; at 3.7 µM,3%
same,growth inhibition,[1]; at 11.0 µM,10%
same,growth inhibition,[1]; at 33.0 µM,79% (active)
same,growth inhibition,[1]; at 100.0 µM,97% (active)
same,growth inhibition,[2]; at 1.2 µM,0%
same,growth inhibition,[2]; at 3.7 µM,4%
same,growth inhibition,[2]; at 11.0 µM,7%
same,growth inhibition,[2]; at 33.0 µM,38%
same,growth inhibition,[2]; at 100.0 µM,97% (active)
same,growth inhibition,[3]; at 1.2 µM,0%
same,growth inhibition,[3]; at 3.7 µM,-4%
same,growth inhibition,[3]; at 11.0 µM,10%
same,growth inhibition,[3]; at 33.0 µM,97% (active)
same,growth inhibition,[3]; at 100.0 µM,96% (active)
same,growth inhibition,[4]; at 1.2 µM,0%
same,growth inhibition,[4]; at 3.7 µM,-1%
same,growth inhibition,[4]; at 11.0 µM,6%
same,growth inhibition,[4]; at 33.0 µM,71% (active)
same,growth inhibition,[4]; at 100.0 µM,98% (active)
same,growth inhibition,[5]; at 1.2 µM,1%
same,growth inhibition,[5]; at 3.7 µM,-45%
same,growth inhibition,[5]; [17],0%
same,growth inhibition,[5]; at 11.0 µM,34%
same,growth inhibition,[5]; at 33.0 µM,88% (active)
same,growth inhibition,[5]; [18],98% (active)
same,growth inhibition,[5]; at 50.0 µM,93.6% (active)
same,growth inhibition,[5]; at 100.0 µM,97% (active)
same,growth inhibition,[6]; at 1.2 µM,0%
same,growth inhibition,[6]; at 3.7 µM,4%
same,growth inhibition,[6]; [17],-1%
same,growth inhibition,[6]; at 11.0 µM,17%
same,growth inhibition,[6]; at 33.0 µM,68%
same,growth inhibition,[6]; [18],96% (active)
same,growth inhibition,[6]; at 50.0 µM,91.3% (active)
same,growth inhibition,[6]; at 100.0 µM,98% (active)
same,growth inhibition,[7]; at 1.2 µM,-2%
same,growth inhibition,[7]; at 3.7 µM,-7%
same,growth inhibition,[7]; at 11.0 µM,1%
same,growth inhibition,[7]; at 33.0 µM,54%
same,growth inhibition,[7]; at 100.0 µM,98% (active)
same,growth inhibition,[8]; [17],9%
same,growth inhibition,[8]; [18],97% (active)
same,growth inhibition,[8]; at 50.0 µM,98.2% (active)
same,growth inhibition,[9]; at 1.2 µM,0%
same,growth inhibition,[9]; at 3.7 µM,-6%
same,growth inhibition,[9]; at 11.0 µM,-4%
same,growth inhibition,[9]; at 33.0 µM,4%
same,growth inhibition,[9]; at 100.0 µM,91% (active)
same,growth inhibition,[10]; [17],9%
same,growth inhibition,[10]; [18],98% (active)
same,growth inhibition,[10]; at 50.0 µM,97% (active)
same,growth inhibition,[11]; at 1.2 µM,0%
same,growth inhibition,[11]; at 3.7 µM,4%
same,growth inhibition,[11]; [17],1%
same,growth inhibition,[11]; at 11.0 µM,23%
same,growth inhibition,[11]; at 33.0 µM,97% (active)
same,growth inhibition,[11]; [18],27%
same,growth inhibition,[11]; at 50.0 µM,98% (active)
same,growth inhibition,[11]; at 100.0 µM,96% (active)
same,growth inhibition,[12]; at 1.2 µM,-1%
same,growth inhibition,[12]; at 3.7 µM,8%
same,growth inhibition,[12]; at 11.0 µM,3%
same,growth inhibition,[12]; at 33.0 µM,86% (active)
same,growth inhibition,[12]; at 100.0 µM,97% (active)
same,growth inhibition,[13]; at 1.2 µM,0%
same,growth inhibition,[13]; at 3.7 µM,3%
same,growth inhibition,[13]; at 11.0 µM,10%
same,growth inhibition,[13]; at 33.0 µM,82% (active)
same,growth inhibition,[13]; at 100.0 µM,98% (active)
same,growth inhibition,[14]; at 1.2 µM,-3%
same,growth inhibition,[14]; at 3.7 µM,0%
same,growth inhibition,[14]; at 11.0 µM,18%
same,growth inhibition,[14]; at 33.0 µM,97% (active)
same,growth inhibition,[14]; at 100.0 µM,96% (active)
same,growth inhibition,[15]; [17],2%
same,growth inhibition,[15]; [18],98% (active)
same,growth inhibition,[15]; at 50.0 µM,92% (active)
same,growth inhibition,[16]; at 1.2 µM,1%
same,growth inhibition,[16]; at 3.7 µM,0%
same,growth inhibition,[16]; at 11.0 µM,9%
same,growth inhibition,[16]; at 33.0 µM,85% (active)
same,growth inhibition,[16]; at 100.0 µM,95% (active)
Nc1cc(Cl)ccc1Nc1ccccc1,growth inhibition,[1]; at 1.2 µM,-25%
same,growth inhibition,[1]; at 3.7 µM,-22%
same,growth inhibition,[1]; at 11.0 µM,-27%
same,growth inhibition,[1]; at 33.0 µM,-18%
same,growth inhibition,[1]; at 100.0 µM,68%
same,growth inhibition,[2]; at 1.2 µM,-31%
same,growth inhibition,[2]; at 3.7 µM,-26%
same,growth inhibition,[2]; at 11.0 µM,-25%
same,growth inhibition,[2]; at 33.0 µM,-17%
same,growth inhibition,[2]; at 100.0 µM,94% (active)
same,growth inhibition,[3]; at 1.2 µM,-58%
same,growth inhibition,[3]; at 3.7 µM,-21%
same,growth inhibition,[3]; at 11.0 µM,-19%
same,growth inhibition,[3]; at 33.0 µM,28%
same,growth inhibition,[3]; at 100.0 µM,69%
same,growth inhibition,[4]; at 1.2 µM,-25%
same,growth inhibition,[4]; at 3.7 µM,-15%
same,growth inhibition,[4]; at 11.0 µM,-10%
same,growth inhibition,[4]; at 33.0 µM,-1%
same,growth inhibition,[4]; at 100.0 µM,85% (active)
same,growth inhibition,[5]; at 1.2 µM,-21%
same,growth inhibition,[5]; at 3.7 µM,-15%
same,growth inhibition,[5]; [17],60%
same,growth inhibition,[5]; at 11.0 µM,-8%
same,growth inhibition,[5]; at 33.0 µM,16%
same,growth inhibition,[5]; [18],99% (active)
same,growth inhibition,[5]; at 50.0 µM,79.2% (active)
same,growth inhibition,[5]; at 100.0 µM,93% (active)
same,growth inhibition,[6]; at 1.2 µM,-42%
same,growth inhibition,[6]; at 3.7 µM,-6%
same,growth inhibition,[6]; [17],65%
same,growth inhibition,[6]; at 11.0 µM,-49%
same,growth inhibition,[6]; at 33.0 µM,-33%
same,growth inhibition,[6]; [18],99% (active)
same,growth inhibition,[6]; at 50.0 µM,79.8% (active)
same,growth inhibition,[6]; at 100.0 µM,92% (active)
same,growth inhibition,[7]; at 1.2 µM,-7%
same,growth inhibition,[7]; at 3.7 µM,-13%
same,growth inhibition,[7]; at 11.0 µM,-14%
same,growth inhibition,[7]; at 33.0 µM,1%
same,growth inhibition,[7]; at 100.0 µM,87% (active)
same,growth inhibition,[8]; [17],9%
same,growth inhibition,[8]; [18],91% (active)
same,growth inhibition,[8]; at 50.0 µM,83.5% (active)
same,growth inhibition,[9]; at 1.2 µM,5%
same,growth inhibition,[9]; at 3.7 µM,3%
same,growth inhibition,[9]; at 11.0 µM,-1%
same,growth inhibition,[9]; at 33.0 µM,3%
same,growth inhibition,[9]; at 100.0 µM,84% (active)
same,growth inhibition,[10]; [17],24%
same,growth inhibition,[10]; [18],95% (active)
same,growth inhibition,[10]; at 50.0 µM,61.1%
same,growth inhibition,[11]; at 1.2 µM,-21%
same,growth inhibition,[11]; at 3.7 µM,-16%
same,growth inhibition,[11]; [17],20%
same,growth inhibition,[11]; at 11.0 µM,-24%
same,growth inhibition,[11]; at 33.0 µM,-8%
same,growth inhibition,[11]; [18],92% (active)
same,growth inhibition,[11]; at 50.0 µM,84% (active)
same,growth inhibition,[11]; at 100.0 µM,93% (active)
same,growth inhibition,[12]; at 1.2 µM,-15%
same,growth inhibition,[12]; at 3.7 µM,-15%
same,growth inhibition,[12]; at 11.0 µM,-22%
same,growth inhibition,[12]; at 33.0 µM,5%
same,growth inhibition,[12]; at 100.0 µM,95% (active)
same,growth inhibition,[13]; at 1.2 µM,-85%
same,growth inhibition,[13]; at 3.7 µM,-70%
same,growth inhibition,[13]; at 11.0 µM,-31%
same,growth inhibition,[13]; at 33.0 µM,-25%
same,growth inhibition,[13]; at 100.0 µM,79% (active)
same,growth inhibition,[14]; at 1.2 µM,-53%
same,growth inhibition,[14]; at 3.7 µM,-36%
same,growth inhibition,[14]; at 11.0 µM,-35%
same,growth inhibition,[14]; at 33.0 µM,4%
same,growth inhibition,[14]; at 100.0 µM,89% (active)
same,growth inhibition,[15]; [17],62%
same,growth inhibition,[15]; [18],99% (active)
same,growth inhibition,[15]; at 50.0 µM,84% (active)
same,growth inhibition,[16]; at 1.2 µM,-15%
same,growth inhibition,[16]; at 3.7 µM,-39%
same,growth inhibition,[16]; at 11.0 µM,-24%
same,growth inhibition,[16]; at 33.0 µM,-15%
same,growth inhibition,[16]; at 100.0 µM,85% (active)
